Measurements: PubChem BioAssay (EPA / NIEHS)
The source made the active and inactive calls. Rule for the calls: active = hit-call score of the fitted dose curve at least 0.9, where 1 is the maximum; inactive = score below 0.9.

Tests used:
Conditions in all cases: mRNA level, 48 h; actives raise or lower the signal
[1] = read-out: HGF (gene 3082); test: LTEA_HepaRG_HGF: Life Technologies and Expression Analysis (LTEA) Assay for Hepatocyte Growth Facto (HGF) using HepaRG (AID 2283505)
Procedure, shortened: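 HepaRG, 48 h dosing, 8-pt half-log series from 100 uM in 0.5% DMSO, duplicates. Readout: TaqMan qRT-PCR of HGF mRNA, housekeeping-normalized; bidirectional curve fit vs DMSO baseline.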

[2] = read-out: Insulin Like Growth Factor 1 (IGF1), IGF1 (gene 3479); test: LTEA_HepaRG_IGF1: Life Technologies and Expression Analysis (LTEA) Assay for Insulin Like Growth Factor 1 (IGF1) using HepaRG (AID 2283506)
Procedure, shortened: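 HepaRG, plated 48 h, then switched to serum-free induction media; test chemical 8-pt half-log from 100 uM (0.5% DMSO), duplicate, 48 h. Lysis in RLT, TaqMan qRT-PCR, norm. ACTB/GAPDH/POLR2A. Bidirectional fit vs DMSO.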

[3] = read-out: Intercellular Adhesion Molecule 1 (ICAM1), ICAM1 (gene 3383); test: LTEA_HepaRG_ICAM1: Life Technologies and Expression Analysis (LTEA) Assay for Intercellular Adhesion Molecule 1 (ICAM1) using HepaRG (AID 2283507)
Procedure, shortened: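 HepaRG, 48 h exposure, 8-pt half-log series from 100 uM, 0.5% DMSO vehicle, duplicates. Readout: TaqMan qRT-PCR mRNA, housekeeping-normalized (ACTB/GAPDH/POLR2A). Bidirectional curve fit vs DMSO baseline.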

[4] = read-out: Insulin-like growth factor-binding protein 1 (IGFBP1), IGFBP1 (gene 3484); test: LTEA_HepaRG_IGFBP1: Life Technologies and Expression Analysis (LTEA) Assay for Insulin-like growth factor-binding protein 1 (IGFBP1) using HepaRG (AID 2283508)
Procedure, shortened: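 qRT-PCR mRNA read-out (TaqMan, Fluidigm array), normalised to three housekeeping genes; HepaRG cells, 48 h exposure, 8-pt half-log series from 100 uM, 0.5% DMSO vehicle; bidirectional curve fit vs DMSO baseline.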

[5] = read-out: Interleukin 6 (IL6), IL6 (gene 3569); test: LTEA_HepaRG_IL6: Life Technologies and Expression Analysis (LTEA) Assay for Interleukin 6 (IL6) using HepaRG (AID 2283509)
Procedure, shortened: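 HepaRG cells exposed in duplicate for 48 h to eight half-log concentrations, top 100 uM, in 0.5% DMSO serum-free induction medium. mRNA measured by qRT-PCR, normalized to ACTB, GAPDH and POLR2A. Bidirectional fit versus DMSO.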

[6] = read-out: Interleukin 6 Receptor (IL6R), IL6R (gene 3570); test: LTEA_HepaRG_IL6R: Life Technologies and Expression Analysis (LTEA) Assay for Interleukin 6 Receptor (IL6R) using HepaRG (AID 2283510)
Procedure, shortened: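 Readout is IL6R transcript level by TaqMan qRT-PCR, normalized to three housekeeping genes and fitted bidirectionally against 0.5% DMSO controls. Human HepaRG cells received chemicals for 48 h in serum-free induction medium, highest concentration 100 uM.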

[7] = read-out: Potassium channel subfamily K member 1 (KCNK1), KCNK1 (gene 3775); test: LTEA_HepaRG_KCNK1: Life Technologies and Expression Analysis (LTEA) Assay for Potassium channel subfamily K member 1 (KCNK1) using HepaRG (AID 2283511)
Procedure, shortened: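 Differentiated HepaRG cells, 48 h exposure in serum-free induction medium with 0.5% DMSO; 8 concentrations, half-log from 100 uM, duplicate. KCNK1 mRNA by qRT-PCR, normalized to ACTB, GAPDH, POLR2A; bidirectional fit vs DMSO.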

[8] = read-out: Keratin 19 (KRT19), KRT19 (gene 3880); test: LTEA_HepaRG_KRT19: Life Technologies and Expression Analysis (LTEA) Assay for Keratin 19 (KRT19) using HepaRG (AID 2283512)
Procedure, shortened: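 HepaRG, 48 h chemical exposure, 8-pt half-log CRC from 100 uM, 0.5% DMSO vehicle, duplicates. Readout: TaqMan qRT-PCR of KRT19 mRNA, housekeeping-normalized (ACTB/GAPDH/POLR2A). Bidirectional fit vs DMSO baseline.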

[9] = read-out: JUN Transcription Factor, JUN (gene 3725); test: LTEA_HepaRG_JUN: Life Technologies and Expression Analysis (LTEA) Assay for JUN Transcription Factor using HepaRG (AID 2283513)
Procedure, shortened: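 Cells plated 48 h, medium switched to serum-free induction medium, then dosed 48 h (100 uM top, half-log dilutions, 0.5% DMSO). RNA isolated; JUN measured by qRT-PCR against three housekeeping genes; gain or loss fitted relative to DMSO.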

[10] = read-out: Lipase C (LIPC), LIPC (gene 3990); test: LTEA_HepaRG_LIPC: Life Technologies and Expression Analysis (LTEA) Assay for Lipase C (LIPC) using HepaRG (AID 2283514)
Procedure, shortened: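 HepaRG cells, 48 h after plating, treated in duplicate for 48 h in serum-free induction medium over 8 half-log concentrations from 100 uM, 0.5% DMSO. LIPC mRNA by TaqMan qRT-PCR normalized to ACTB/GAPDH/POLR2A; bidirectional fit versus DMSO.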

[11] = read-out: Lipoprotein lipase (LPL), LPL (gene 4023); test: LTEA_HepaRG_LPL: Life Technologies and Expression Analysis (LTEA) Assay for Lipoprotein lipase (LPL) using HepaRG (AID 2283515)
Procedure, shortened: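 Differentiated HepaRG cells, plated 48 h, then exposed 48 h in serum-free induction medium to 8 concentrations (top 100 uM, half-log steps) in 0.5% DMSO, duplicate. LPL mRNA measured by qRT-PCR, normalized to ACTB, GAPDH and POLR2A.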

[12] = read-out: MicroRNA 122 (MIR122), gene 406906; test: LTEA_HepaRG_MIR122: Life Technologies and Expression Analysis (LTEA) Assay for MicroRNA 122 (MIR122) using HepaRG (AID 2283516); note: the transcript read is the microRNA miR-122
Procedure, shortened: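 HepaRG plated 48 h, switched to serum-free induction medium, then treated in duplicate for 48 h (100 uM top, half-log steps, 0.5% DMSO vehicle). RNA isolated, qRT-PCR performed, concentration-response fitted both directions relative to DMSO.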

[13] = read-out: matrix metalloproteinase-10 (MMP10), MMP10 (gene 4319); test: LTEA_HepaRG_MMP10: Life Technologies and Expression Analysis (LTEA) Assay for matrix metalloproteinase-10 (MMP10) using HepaRG (AID 2283517)
Procedure, shortened: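 Differentiated HepaRG cells in serum-free induction medium exposed 48 h in duplicate to 8-point half-log series up to 100 uM in 0.5% DMSO. mRNA quantified by qRT-PCR, normalised to ACTB, GAPDH, POLR2A; bidirectional fit versus DMSO.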

[14] = read-out: MYC, MYC (gene 4609); test: LTEA_HepaRG_MYC: Life Technologies and Expression Analysis (LTEA) Assay for MYC using HepaRG (AID 2283518)
Procedure, shortened: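 qRT-PCR read-out of MYC transcript (Fluidigm TaqMan, housekeeping-normalized) after 48 h chemical exposure of HepaRG cells; eight concentrations, top 100 uM, half-log steps. Bidirectional curve fitting against 0.5% DMSO vehicle baseline.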

[15] = read-out: matrix metalloproteinase-3 (MMP3), MMP3 (gene 4314); test: LTEA_HepaRG_MMP3: Life Technologies and Expression Analysis (LTEA) Assay for matrix metalloproteinase-3 (MMP3) using HepaRG (AID 2283519)
Procedure, shortened: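 HepaRG cells (~100,000/well) in serum-free induction medium were dosed in duplicate for 48 h with an 8-point half-log series from 100 uM, 0.5% DMSO. MMP3 mRNA was quantified by Fluidigm TaqMan qRT-PCR, normalized to three housekeeping genes.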

[16] = read-out: Paternally Expressed 10 (PEG10), PEG10 (gene 23089); test: LTEA_HepaRG_PEG10: Life Technologies and Expression Analysis (LTEA) Assay for Paternally Expressed 10 (PEG10) using HepaRG (AID 2283520)
Procedure, shortened: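 HepaRG, 48 h post-plating → serum-free induction medium → 48 h chemical exposure (duplicate, 8-pt, max 100 uM, half-log, 0.5% DMSO) → lysis in RLT → TaqMan qRT-PCR for PEG10, ACTB/GAPDH/POLR2A normalisation.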

[17] = read-out: Protein phosphatase 2A (PPP2R4), PTPA (gene 5524); test: LTEA_HepaRG_PPP2R4: Life Technologies and Expression Analysis (LTEA) Assay for Protein phosphatase 2A (PPP2R4) using HepaRG (AID 2283522)
Procedure, shortened: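 Readout is PPP2R4 transcript level by microfluidic qRT-PCR after 48 h chemical treatment of human HepaRG liver cells. Concentrations spanned 100 uM downward in half-log steps; gain or loss of signal was fitted relative to DMSO.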

[18] = read-out: Phosphatase and tensin (PTEN), PTEN (gene 5728); test: LTEA_HepaRG_PTEN: Life Technologies and Expression Analysis (LTEA) Assay for Phosphatase and tensin (PTEN) using HepaRG (AID 2283523)
Procedure, shortened: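 HepaRG cells, 48 h after plating, exposed in duplicate for 48 h in serum-free induction medium to 8 half-log concentrations up to 100 uM (0.5% DMSO). PTEN mRNA by qRT-PCR, normalized to ACTB, GAPDH, POLR2A; bidirectional fit versus DMSO.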

[19] = read-out: solute carrier (SLC22A1), SLC22A1 (gene 6580); test: LTEA_HepaRG_SLC22A1: Life Technologies and Expression Analysis (LTEA) Assay for solute carrier (SLC22A1) using HepaRG (AID 2283524)
Procedure, shortened: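 Differentiated human HepaRG cells in serum-free induction medium, exposed 48 h in duplicate to 8-point half-log series from 100 µM top in 0.5% DMSO. SLC22A1 mRNA by TaqMan qRT-PCR normalized to ACTB, GAPDH, POLR2A; bidirectional fit versus DMSO.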

[20] = read-out: Pyruvate Dehydrogenase Kinase 4 (PDK4), PDK4 (gene 5166); test: LTEA_HepaRG_PDK4: Life Technologies and Expression Analysis (LTEA) Assay for Pyruvate Dehydrogenase Kinase 4 (PDK4) using HepaRG (AID 2283525)
Procedure, shortened: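 HepaRG cells plated 48 h, then switched to serum-free induction medium and exposed in duplicate for 48 h to 8 half-log concentrations from 100 uM in 0.5% DMSO. PDK4 mRNA measured by qRT-PCR, normalized to ACTB, GAPDH and POLR2A; bidirectional fit versus DMSO.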

Measured: outcome

CCC(C)=NO
inactive: all assays above
